Test [1] can be described thus: qHTS assay to identify small molecule antagonists of the thyroid receptor (TR) signaling pathway - cell viability counter screen (AID 743064). Note: nearly all actives have a fitted effect of over 50% in size. An outline of the steps:
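GH3.TRE-Luc rat pituitary cells carrying a TRE-luciferase reporter were treated with compound plus 1 nM T3 (final) for 23.5 h at 37 °C. Viability was then read in the same wells by CellTiter-Fluor fluorescence after a further 30 min.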
In general terms: qHTS replaces the single test concentration by a dilution series.

The test system of test [2] is thyroid hormone receptor (rat, GH3 cells). As to the kind of experiment: qHTS assay to identify small molecule agonists of the thyroid receptor (TR) signaling pathway (AID 743066; calls by dose curve).
Test [3] is described as follows: qHTS assay to identify small molecule antagonists of the estrogen receptor alpha (ER-alpha) signaling pathway - cell viability counter screen (AID 743074; calls by dose curve;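 note: HEK293 cells carrying ER-alpha-UAS-bla reporter stimulated with 17beta-estradiol; nearly all actives have a fitted effect of over 45% in size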; note: potency is the fitted concentration of half-maximal effect).
Test [4] can be described thus: qHTS assay to identify small molecule antagonists of the estrogen receptor alpha (ER-alpha) signaling pathway using the BG1 cell line - cell viability counter screen (AID 743081).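 Note: compound given together with 17beta-estradiol as the ER stimulus; series mostly up to about 70 µM; nearly all actives have a fitted effect of over 45% in size.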
In a further test the target is Aromatase (Homo sapiens) (UniProt P11511). Put plainly: qHTS assay to identify aromatase inhibitors (AID 743083). Note: series mostly up to about 70 µM; nearly all actives have a fitted effect of over 55% in size.
Aromatase (Homo sapiens), sequence (P11511 whole entry, looked up): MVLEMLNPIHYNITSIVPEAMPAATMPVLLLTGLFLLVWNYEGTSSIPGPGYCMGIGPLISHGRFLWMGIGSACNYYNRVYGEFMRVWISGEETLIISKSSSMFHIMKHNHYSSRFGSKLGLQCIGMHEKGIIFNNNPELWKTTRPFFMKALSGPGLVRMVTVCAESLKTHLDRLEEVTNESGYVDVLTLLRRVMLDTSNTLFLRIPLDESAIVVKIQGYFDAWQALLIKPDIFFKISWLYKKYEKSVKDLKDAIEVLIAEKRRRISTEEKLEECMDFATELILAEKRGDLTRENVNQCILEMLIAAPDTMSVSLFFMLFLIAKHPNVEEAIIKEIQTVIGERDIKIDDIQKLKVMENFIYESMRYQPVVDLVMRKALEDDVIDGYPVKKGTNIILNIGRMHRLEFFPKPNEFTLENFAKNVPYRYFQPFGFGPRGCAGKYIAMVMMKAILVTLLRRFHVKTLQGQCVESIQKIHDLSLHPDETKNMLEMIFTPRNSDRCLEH
The target of test [5] is Estrogen receptor (Homo sapiens) (UniProt P03372). Put plainly: qHTS assay to identify small molecule agonists of the estrogen receptor alpha (ER-alpha) signaling pathway (AID 743075; calls by dose curve;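 note: HEK293 GripTite cells with ER-alpha and UAS-driven beta-lactamase reporter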).
Estrogen receptor (Homo sapiens), sequence (P03372 whole entry, looked up): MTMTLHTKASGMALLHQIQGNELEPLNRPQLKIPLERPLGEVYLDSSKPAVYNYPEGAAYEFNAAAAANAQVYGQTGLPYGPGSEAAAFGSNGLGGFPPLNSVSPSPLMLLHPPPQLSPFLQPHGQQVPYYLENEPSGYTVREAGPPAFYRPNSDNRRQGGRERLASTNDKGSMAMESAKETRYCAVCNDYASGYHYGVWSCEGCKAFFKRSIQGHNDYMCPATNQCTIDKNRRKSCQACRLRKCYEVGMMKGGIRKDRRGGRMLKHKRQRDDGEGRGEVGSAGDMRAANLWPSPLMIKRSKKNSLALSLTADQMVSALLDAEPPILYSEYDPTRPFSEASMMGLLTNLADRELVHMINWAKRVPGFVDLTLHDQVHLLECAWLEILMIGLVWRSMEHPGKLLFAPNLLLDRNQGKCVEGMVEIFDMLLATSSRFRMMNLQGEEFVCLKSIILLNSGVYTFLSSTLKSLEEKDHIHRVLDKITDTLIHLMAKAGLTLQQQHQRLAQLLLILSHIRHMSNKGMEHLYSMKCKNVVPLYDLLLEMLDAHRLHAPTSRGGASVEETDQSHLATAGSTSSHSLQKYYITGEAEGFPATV
For test [6] the target is unchanged. As to the kind of experiment: qHTS assay to identify small molecule agonists of the estrogen receptor alpha (ER-alpha) signaling pathway using the BG1 cell line (AID 743079). Note: nearly all actives have a fitted effect of over 20% in size.
Test [7] can be described thus: qHTS assay to identify small molecule antagonists of the estrogen receptor alpha (ER-alpha) signaling pathway using the BG1 cell line (AID 743080; calls by dose curve;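 note: BG1 cells stimulated with 17beta-estradiol alongside compound; series mostly up to about 70 µM; nearly all actives have a fitted effect of over 25% in size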). An outline of the steps: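 After 5 days in phenol-red-free 10% charcoal-stripped FBS medium, BG1-Luc-4E2 cells were seeded, left 24 h at 37 C, co-treated with compounds and 17beta-estradiol for 21.5 h, then assayed for viability and luciferase.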

Test [8] has as its target Estrogen receptor (Homo sapiens) (UniProt P03372). As to the kind of experiment: qHTS assay to identify small molecule antagonists of the estrogen receptor alpha (ER-alpha) signaling pathway (AID 743069; active = well fitted curve in the direction sought with a large enough effect in the signal ratio in the repeat runs, not every such curve was filed as active; the % refers to the signal ratio). An outline of the steps: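 Antagonist mode: compounds in DMSO were co-added with 17beta-estradiol to ER-alpha-bla HEK293 cells (2% charcoal-stripped serum) and left 18 h at 37C. Reporter inhibition was measured as FRET fluorescence after 2 h LiveBLAzer substrate at room temperature.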

Values joined by “and” are separate entries in the source; they are usually repeats but may differ in a detail not shown here. Equal values may be shown once. Records with an inconclusive call do not appear. Active and inactive are the calls of the source. Unless noted, calls come from the whole dose curve; as a rule, active = well fitted curve in the direction sought with a large enough effect in the repeat runs; inconclusive = weak or mixed curves; inactive = no such curve, though single readings can be large; an effect the other way counts as inactive or inconclusive.

Regarding `C[N+](C)(CCOc1ccccc1)Cc1cccs1`, the Potency result in test [1] and in [3] was “inactive” each time. The result (in [2]; in test [4]; with Aromatase (Homo sapiens)) was inactive.

For `CC(C)(CCC(=O)O)C(=O)O`, the Potency result in [1], in test [3], in test [5], in [6] and in test [7] was “inactive” throughout. Besides, the compound was classed as inactive (in [2]; in test [4]; with Aromatase (Homo sapiens)).

Turning to `[O-][n+]1cccc(CO)c1`, the Potency entry in test [1], in test [8], in test [3], in [5] and in test [7] was “inactive” each time. Further, the result (in test [2]; in [4]; with Aromatase (Homo sapiens)) was inactive.

`CC(C)(C)C(=O)Oc1ccc(S(=O)(=O)Nc2ccccc2C(=O)NCC(=O)O)cc1`: the Potency result in test [1], in [8], in test [3], in [5], in test [6] and in test [7] was “inactive” in each case. In addition, the call (in [2]; in the test with Aromatase (Homo sapiens)) was inactive.

As for `C[C@@H]1C[C@H]2[C@@H]3C[C@H](F)C4=CC(=O)C(Cl)=C[C@]4(C)[C@@]3(F)[C@@H](O)C[C@]2(C)[C@@]1(O)C(=O)CO`, the Potency result in [1], in test [3], in test [5] and in [6] was “inactive” each time. Further, the compound was called inactive (in test [2]; in test [4]; with Aromatase (Homo sapiens)).

For `Nc1ccccn1`, the Potency entry in test [1] and in test [3] was “inactive” throughout. The compound was called inactive (in test [2]; in [4]; with Aromatase (Homo sapiens)).

As for `CC(C)C[C@@H](N)C(=O)O`, the Potency entry in test [1] and in [3] was “inactive” in each case. In addition, the call (in [2]; in test [4]; with Aromatase (Homo sapiens)) was inactive.

Turning to `CCCCCCCCCCCCSC`, the Potency entry in test [1] and in test [3] was “inactive” each time. Besides, the compound was called inactive (in [2]; in test [4]; with Aromatase (Homo sapiens)).

For `CC(=O)OCC(=O)[C@@]1(O)[C@H](C)C[C@H]2[C@@H]3CCC4=CC(=O)C=C[C@]4(C)[C@@]3(F)[C@@H](O)C[C@@]21C`, the Potency entry in test [1] and in test [3] was “inactive” throughout. Further, the compound was classed as inactive (in test [2]; in test [4]; in the test with Aromatase (Homo sapiens)).

`Cc1nc2ccc(CN(C)c3ccc(C(=O)N[C@@H](CCC(=O)O)C(=O)O)s3)cc2c(=O)[nH]1`: the Potency entry in [1] is “inactive”. Moreover, the compound was classed as inactive (in test [2]; in [4]; with Aromatase (Homo sapiens)). Moreover, the Potency in test [3] was 190 nM (active) and 239 nM (active).

For the compound `CCOCC(C)O` (stereo not drawn), the Potency entry in test [1], in test [8], in test [3], in test [5], in test [6] and in test [7] was “inactive” in each case. In addition, the compound was classed as inactive (in test [4]; with Aromatase (Homo sapiens)).

Regarding `Cc1ncc(COP(=O)(O)O)c(C=O)c1O`, the Potency entry in [1], in [5], in test [6] and in test [7] was “inactive” in each case. The compound was classed as inactive (in [2]; in test [4]; with Aromatase (Homo sapiens)).

Turning to `CC(C(=O)O)c1cccc(Oc2ccccc2)c1` (stereo not drawn), the Potency entry in test [1] and in test [3] was “inactive” throughout. Further, the compound was classed as inactive (in [2]; in test [4]; with Aromatase (Homo sapiens)).

Turning to `NCCCC(N)(C(=O)O)C(F)F` (stereo not drawn), the Potency entry in [1] and in test [3] was “inactive” throughout. The result in test [2] and in test [4] was inactive.

Turning to `O=S(=O)(O)c1cccc2c(S(=O)(=O)O)cccc12`, the Potency entry in [1] and in [3] was “inactive” in each case. For the same compound, the outcome (in test [2]; in the test with Aromatase (Homo sapiens)) was inactive.

For `CO/N=C(\C(=O)N[C@@H]1C(=O)N2C(C(=O)O)=C(CSc3nc(=O)c(O)nn3C)CS[C@H]12)c1csc(N)n1`, the Potency result in test [1], in [8], in test [3], in test [5] and in test [7] was “inactive” in each case. Moreover, the outcome (in [2]; in test [4]; with Aromatase (Homo sapiens)) was inactive.

As for `C=COC(=O)C(C)(CC)CCC(C)C` (stereo not drawn), the Potency result in test [1], in test [8], in test [5], in test [6] and in [7] was “inactive” throughout. Also, the call (in test [2]; in [4]; with Aromatase (Homo sapiens)) was inactive.

For the compound `CCCCOCCOC(=O)CCCCCCCCC(=O)OCCOCCCC`, the Potency entry in [1] and in test [3] was “inactive” throughout. Moreover, the result (in [2]; in test [4]; with Aromatase (Homo sapiens)) was inactive.

Turning to `[Ca+2]`, the Potency result in test [1] and in [3] was “inactive” in each case. Also, the call (in [2]; in test [4]; with Aromatase (Homo sapiens)) was inactive.

Consider `Cc1ccc(C(=O)c2ccc(CC(=O)O)n2C)cc1`, for which the Potency entry in [1], in test [3], in test [5], in test [6] and in test [7] was “inactive” in each case. Besides, the call (in [2]; in test [4]; with Aromatase (Homo sapiens)) was inactive.

Turning to `CN1C(C)(C)CC(O)CC1(C)C`, the Potency result in [1], in test [8], in test [3], in [5], in [6] and in test [7] was “inactive” in each case. In addition, the call (in test [4]; in the test with Aromatase (Homo sapiens)) was inactive.

Consider `CCN1CCOCC1`, for which the Potency entry in [1] and in [3] was “inactive” throughout. Further, the result (in test [2]; in test [4]; in the test with Aromatase (Homo sapiens)) was inactive.

For `Cc1ccnc(NS(=O)(=O)c2ccc(N)cc2)n1`, the Potency result in [8], in [3], in test [5], in test [6] and in [7] was “inactive” each time. Also, the outcome (in test [4]; with Aromatase (Homo sapiens)) was inactive.

`CC1=C(C/C=C(\C)CCC[C@H](C)CCC[C@H](C)CCCC(C)C)C(=O)c2ccccc2C1=O`: the outcome (in test [2]; in test [4]; with Aromatase (Homo sapiens)) was inactive.

As to `C[N+]1(C)[C@@H]2CC(OC(=O)[C@H](CO)c3ccccc3)C[C@H]1[C@@H]1O[C@@H]12` (stereo partly drawn), the outcome (in test [2]; in test [4]; with Aromatase (Homo sapiens)) was inactive. Also, the Potency result in [8], in test [3], in test [5], in test [6] and in test [7] was “inactive” throughout.

Take `CCCCc1nc(Cl)c(CO)n1Cc1ccc(-c2ccccc2-c2nn[nH]n2)cc1`: in [3], the Potency entry is “inactive”. Also, the compound was called inactive (in test [4]; with Aromatase (Homo sapiens)).

In the case of `NCCCC[C@H](N[C@@H](CCc1ccccc1)C(=O)O)C(=O)N1CCC[C@H]1C(=O)O`, in test [3], the Potency result was “inactive”. Further, the compound was called inactive (in test [4]; in the test with Aromatase (Homo sapiens)).

`CC[N+](CC)(CC(=O)Nc1c(C)cccc1C)Cc1ccccc1` (tested in a mixture with another compound): the Potency entry in [3] was “inactive”. Further, the call (in test [4]; with Aromatase (Homo sapiens)) was inactive.
